An excerpt weighted towards active compounds, which were near 13% of everything screened.
CHX counter: affects cycloheximide protein synthesis inhibition readout, counter-screen; cell reporter, cycloheximide protein synthesis inhibition counterscreen; max response, %; actives 12% (n = 300,000); AID 2314; in the data active = max response mostly above about 13%, no sharp cut-off; inactive = mostly below about 14%; note: read at 38.3 µM for the half of the compounds with a filed dose; 0% is about no effect
Shiga inhibitor: Shiga toxin inhibition; actives 9.2% (n = 290,000); inhibition, % at 38.7 µM; AID 2315; Vero cells, Shiga toxin protein synthesis inhibition reporter; in the data active = inhibition mostly above about 28%, no sharp cut-off; inactive = mostly below about 43%; note: 0% is about no effect
HCV inh: blocks hepatitis C virus | Huh7.5.1 HCVcc-Cre infection, luciferase reporter, 44 h | Potency, µM (top dose mostly 41.8 µM), for inactives: top-dose activity change, negative = inhibition, hits mostly inhibitors | actives 3.4% (n = 340,000) | AID 651820; active = well fitted inhibition curve with a large enough effect; inconclusive = small, poorly fitted or top-dose-only effect, or another doubt; inactive = no such curve, though single readings can be large or run the other way; note: potency is the fitted concentration of half-maximal effect; % is set by controls: 0 for no effect and ±100 for the full control effect
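1,000 cells/well; 4 h culture; + compound; + HCVcc-Cre (~0.5 moi); 44 h; luciferase substrate, RT 15 min; read 15 sec.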
Marburg entry inh: inhibitors of Marburg virus binding or cell entry | Marburg virus pseudotyped entry inhibition, cell reporter | Potency, µM (top dose mostly 37.8 µM), for the others: at the top dose activity change, negative = inhibition, actives largely listed as inhibitors | actives 1.8% (n = 300,000) | AID 540276; calls by dose curve; tested in HEK293 cells; note: potency is the fitted concentration of half-maximal effect; % is set by controls: 0 for no effect and ±100 for the full control effect
LASV entry inh: inhibitors of Lassa virus binding or cell entry. AID 540256. Potency, µM (highest dose often 37.9 µM), without a hit: top-dose activity change, negative = inhibition, actives largely listed as inhibitors. Lassa virus pseudotype entry inhibition, cell reporter. actives 1.2% (n = 300,000); calls by dose curve; tested in HEK293 cells; note: potency is the fitted concentration of half-maximal effect; % is set by controls: 0 for no effect and ±100 for the full control effect; nearly all actives have a fitted effect of over 50% in size
FMDV inh: foot and mouth disease virus antiviral activity. FMDV antiviral cell-based qHTS. Potency, µM (doses to about 57.9 µM), for the others: at the highest dose activity change, negative = inhibition, actives largely listed as inhibitors. actives 1.2% (n = 410,000); calls by dose curve; tested in HEK293T cells; note: read-out not given here; potency is the fitted concentration of half-maximal effect; % is set by controls: 0 for no effect and ±100 for the full control effect; nearly all actives have a fitted effect of over 45% in size
An asterisk follows results filed as active; ? = inconclusive; . = no result shown; + = active, no number; [ ] = another dose, or the depositor's remark.

SMILES | CHX counter | Shiga inhibitor | HCV inh | Marburg entry inh | LASV entry inh | FMDV inh
OCCC1CN(Cc2ccccn2)CCN1C1CCCC1 (centres undefined) | -0.3 | -2.8 | 9.9% | 7.7%[46.1 µM] | -6.0% | 14.5%
CCCc1cc(C(=O)NCCc2ccc(OC)c(OC)c2)no1 | 9.5 | -2.0 | -5.7% | . | . | -27.5%
O=C(NCCc1ccccc1)c1nc2nc(-c3cccs3)cc(C(F)(F)F)n2n1 | 41.1* | + | 10µM* | ? | -4.2% | 18.1%
CCOC(=O)c1ccc(NC(=O)C23CCC(C)(C(=O)O2)C3(C)C)cc1 (centres undefined) | 49.8* | 65.1* | -1.6% | ? | ? | 15.3%
C#Cc1cccc(-n2nnc(C(=O)OC)c2-c2ccccc2)c1 | -1.9 | 15.7 | 3.3% | -14.3% | -22.2% | ?
CC(CCCC(C)(C)O)NC(=O)c1ccc2oc(CCc3ccccc3)nc2c1 (centres undefined) | 14.2* | 9.3 | ? | . | . | ?
O=C(NN=Cc1ccc2c(c1)OCO2)c1ccncc1 | . | . | 14.0% | 21.1% | 34.8% | 37.5%
CCN(CC)c1ccc(/C=N/NC(=S)NCc2ccccc2)c(O)c1 | -5.5 | -6.5 | -28.4% | ? | ? | -34.4%
Cc1cccc(NC(=S)/N=C(\N)Nc2nc(C)c3ccccc3n2)c1 | 29.8* | 49.9 | 3.98µM* | ? | ? | -9.1%
CC(=O)Nc1cccc(N2C(=O)CC(Cc3ccccc3)C2=O)c1 (centres undefined) | -6.0 | 5.1 | 20.5% | -0.1% | -2.7% | -8.4%
S=C(NCc1ccco1)Nc1ccc(Cl)cc1Cl | 21.6* | + | -14.1% | 6.2% | -1.2% | 42.0%
COc1ccccc1C(=O)Nc1ccnn1C1CCN(C(=O)C2CCOC2)CC1 (centres undefined) | 12.9* | 31.8 | 15.4% | . | . | 14.4%
O=[N+]([O-])c1ccc(N/N=C/c2cccc(O)c2O)c(S(=O)(=O)N2CCOCC2)c1 | -4.2 | 3.5 | 2.82µM* | . | . | ?
COc1ccc(N(CC(=O)Nc2ccccc2C(N)=O)S(=O)(=O)c2ccc(C)c([N+](=O)[O-])c2)cc1 | 23.4* | 45.0 | -4.7% | ? | -35.1% | 35.6%
CCS(=O)(=O)NCCc1csc(-c2ccc(OC)c(OC)c2)n1 | 0.8 | -9.0 | -14.3% | . | . | -9.4%
CCNC(=O)NC(=O)C(C)Sc1nnc(COc2ccccc2Cl)o1 (centres undefined) | 15.0* | 28.0 | 10.6% | 17.5% | ? | 10.7%
COc1ccccc1CNc1cccc(C)n1 | . | . | . | . | . | -3.0%
Cc1ccc(C(=O)N2CCOCC2)cc1Cl | -2.7 | 16.4 | -14.3% | -4.2%[46.1 µM] | 1.9% | 13.2%
Cc1ccc(-c2cccc(CN3CCN(C4CCN(C(C)C)CC4)C(CCO)C3)c2)o1 (centres undefined) | -2.9 | -3.6 | 5.01µM* | . | . | -7.8%
CC(C)c1ccc(OCC(=O)NCCS(=O)(=O)N2CCN(c3ccc(F)cc3)CC2)cc1 | . | . | . | . | -4.4%[46.1 µM] | 0.0%
CCSc1ccccc1C(=O)Nc1nc2ccccc2c(=O)[nH]1 | 11.8 | 17.2 | ? | ? | -24.6% | -16.7%
CC(C)CN1C(=O)c2ccc(NC(=O)C3CC3)cc2C1=O | -4.1 | -5.8 | -2.9%[8.37 µM] | 15.7%[46.1 µM] | 2.5%[46.1 µM] | 17.7%
COc1ccccc1C(=O)NNC(=O)c1cccc([N+](=O)[O-])c1 | 32.3* | 60.6* | 13.1% | 21.4%[46.1 µM] | 4.5% | 0.0%
CN(C)S(=O)(=O)c1ccc(N2CCOCC2)c(C(=O)NCc2ccc3c(c2)OCO3)c1 | . | . | 7.6% | . | . | 10.3%
Cc1nn(-c2ccccc2)c(N2CCCC2)c1/C=N/NC(=O)c1ccccc1O | 12.1 | 44.4 | ? | ? | ? | 0.0%
SMILES | CHX counter | Shiga inhibitor | HCV inh | Marburg entry inh | LASV entry inh | FMDV inh
O=C(CC1SCCNC1=O)Nc1cccc(C(F)(F)F)c1 (centres undefined) | 7.8 | 27.1 | 24.7% | 1.0% | 20.6% | 50.6%
Cc1ccc(NC(=O)C2CCCN(S(=O)(=O)c3ccc(F)cc3)C2)cc1 (centres undefined) | . | . | . | -12.7%[46.1 µM] | ? | -29.9%
CN1CCN(NC(=S)Nc2ccc(Oc3ccccc3)cc2)CC1 | -1.7 | -3.0 | ? | ? | -3.7%[46.1 µM] | ?
Cc1ccc(CSc2ccc3nnc(-c4cccnc4)n3n2)cc1 | -7.5 | -11.8 | 9.0% | 3.8% | 3.0% | ?
O=C1CCCC(=O)N1c1ccc(O)cc1 | -2.3 | -12.1 | -18.4% | 10.1% | 18.0% | -1.9%
O=C(CCCOc1ccccc1)N1CCN(C(=O)c2ccco2)CC1 | 21.1* | 87.5* | -3.6% | ? | -5.0% | 28.4%
COc1ccc(-n2c(=O)c(C)nc3cnc(N(C)C)nc32)cc1 | . | . | . | . | . | -13.8%
O=C(Nc1ccc([N+](=O)[O-])cc1)c1cc2ccccc2nc1Cl | 20.1* | 8.3 | -22.1% | ? | -0.1% | 0.8%
CC(C)n1cnnc1SCC(=O)Nc1cccc(S(=O)(=O)N(C)c2ccccc2)c1 | 0.2 | -5.5 | ? | . | . | -15.7%
CCc1noc(C)c1C(=O)OC(C)C(=O)Nc1ccc2c(c1)OCO2 (centres undefined) | . | . | -0.8% | 1.9% | 5.5% | 25.7%
Cc1cc(=O)oc2ccc(OCC(=O)N(Cc3ccc(F)cc3)Cc3ccco3)cc12 | 46.9* | 76.4* | 3.16µM* | ? | -24.6% | 20µM*
CCCOC(=O)/C(=C\c1ccc([N+](=O)[O-])o1)NC(=O)c1ccccc1 | 6.2 | 21.3 | 14.1µM* | -6.8% | -5.1% | -0.8%
O=C(O/N=C1/CCCc2occc21)c1ccccc1 | 26.0* | 54.4* | 1.7% | -0.6% | -0.5% | 17.0%
Cc1nn(C)c(C)c1CNC(=O)c1cnn2c1NC(c1ccccc1)CC2C(F)(F)F (centres undefined) | -0.4 | -4.8 | -18.6% | 0.6% | -17.6% | .
C=CCc1ccccc1OCCNCCCOC | -3.6 | -8.5 | 13.2% | ? | -20.5% | -12.5%
O=C(Nc1ccc(C(F)(F)F)cc1)c1ccccc1Br | 49.4* | 108.1* | ? | 12.5%[46.1 µM] | 12.9% | 34.9%
O=C(C1CCC1)N1CCN(Cc2ccccc2)CC1 | -4.2 | -1.5 | 19.7% | ? | 1.4% | 7.1%
O=C(CNC(=O)c1cccc(Br)c1)N/N=C/c1ccc2c(c1)OCO2 | 24.3* | 78.7* | 4.5% | 21.8%[46.1 µM] | 13.0%[46.1 µM] | 38.1%
COc1ccc(CNC(=O)c2sc(=O)n(Cc3ccc(C)cc3)c2C)cc1OC | . | . | . | . | . | 25.1µM*
O=C(N/N=C/c1ccc2c(c1)OCO2)C1CC1 | 36.9* | 48.8* | 16.3% | . | . | 38.4%
COc1ccc(S(=O)(=O)NCCc2csc3nc(-c4ccccc4)nn23)cc1OC | . | . | . | . | 9.3%[46.1 µM] | 40.2%
Cc1cc(Cl)ccc1NS(=O)(=O)c1ccc2c(c1)CCN2S(C)(=O)=O | . | . | . | . | -8.4%[46.1 µM] | ?
CCCCC(=O)OCC(=O)c1ccc(OCC)cc1 | 57.9* | 21.8* | 0.8% | 23.8% | ? | 64.9%
COc1cc(CN2CCC3(CCC(CNC(=O)c4cc(C)nn4C)O3)CC2)ccc1F (centres undefined) | . | . | . | . | . | 3.5%

Source: PubChem BioAssay (National Center for Advancing Translational Sciences (NCATS))
